According to the supplement of paper PMC11732987, “Enantioselective OTUD7B fragment discovery through chemoproteomics screening and high-throughput optimisation” (Communications Chemistry, 2025):

Tests used:
Assay in all cases: log2 ratio of Biotin-Ahx-Ub-VS probe labelling (fragment/DMSO); higher = less target engagement (more negative = stronger competition), active = hit call of the paper (q ≤ 0.05, log2 ratio ≤ -1)
Conditions in all cases: compound concentration: 200 uM; treatment time: 3 h
USP19 = target: T1, USP19 (UniProt O94966)
T1 sequence (whole entry): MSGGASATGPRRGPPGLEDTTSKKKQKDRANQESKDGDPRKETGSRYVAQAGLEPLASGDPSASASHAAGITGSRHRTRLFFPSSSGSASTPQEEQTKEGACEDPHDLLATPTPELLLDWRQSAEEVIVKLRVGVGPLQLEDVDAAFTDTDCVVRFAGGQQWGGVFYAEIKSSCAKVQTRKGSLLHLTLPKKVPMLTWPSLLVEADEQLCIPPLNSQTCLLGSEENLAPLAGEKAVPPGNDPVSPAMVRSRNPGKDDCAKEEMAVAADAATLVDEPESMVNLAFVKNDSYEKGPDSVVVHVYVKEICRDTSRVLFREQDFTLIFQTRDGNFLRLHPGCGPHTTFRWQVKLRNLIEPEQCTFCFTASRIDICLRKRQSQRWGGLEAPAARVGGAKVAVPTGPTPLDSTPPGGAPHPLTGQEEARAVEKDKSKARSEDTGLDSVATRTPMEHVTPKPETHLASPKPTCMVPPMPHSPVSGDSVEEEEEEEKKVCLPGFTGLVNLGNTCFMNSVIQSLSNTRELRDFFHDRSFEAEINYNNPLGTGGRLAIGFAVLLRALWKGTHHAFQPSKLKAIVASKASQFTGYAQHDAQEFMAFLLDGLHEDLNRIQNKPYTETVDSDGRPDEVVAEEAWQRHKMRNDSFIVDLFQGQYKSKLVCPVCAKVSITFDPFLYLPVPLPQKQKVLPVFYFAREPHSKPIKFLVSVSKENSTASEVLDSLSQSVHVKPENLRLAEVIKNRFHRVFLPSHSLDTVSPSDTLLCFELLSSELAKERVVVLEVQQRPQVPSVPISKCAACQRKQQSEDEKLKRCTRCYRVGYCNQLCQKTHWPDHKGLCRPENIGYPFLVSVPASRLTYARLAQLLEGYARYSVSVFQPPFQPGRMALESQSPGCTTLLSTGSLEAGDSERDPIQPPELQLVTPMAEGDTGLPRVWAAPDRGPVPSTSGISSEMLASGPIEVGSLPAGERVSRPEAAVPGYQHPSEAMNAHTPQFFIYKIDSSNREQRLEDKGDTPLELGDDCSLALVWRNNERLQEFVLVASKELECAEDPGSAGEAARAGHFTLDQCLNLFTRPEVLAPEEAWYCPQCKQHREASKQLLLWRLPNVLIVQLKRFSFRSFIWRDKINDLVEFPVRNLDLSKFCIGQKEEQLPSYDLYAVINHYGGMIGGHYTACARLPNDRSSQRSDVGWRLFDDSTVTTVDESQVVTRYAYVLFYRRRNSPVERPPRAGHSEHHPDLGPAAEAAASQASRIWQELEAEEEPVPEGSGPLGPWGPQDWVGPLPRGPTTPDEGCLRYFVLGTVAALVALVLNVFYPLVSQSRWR
Procedure, shortened: (§1)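 Triplicate samples of HEK293T lysate, 495 µg each, received fragment at 200 µM or vehicle for 3 h, followed by Biotin-Ahx-Ub-VS (0.5 µM final) for 1 h. After NeutrAvidin enrichment of labelled DUBs and LysC/trypsin digestion, peptides were run by diaPASEF LC-MS/MS. The values are average log2 fragment/vehicle ratios from global-median-normalised Spectronaut label-free quantities, tested by unpaired t-test on proteins having ≥2 unique peptides.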

USP22 = target: T2, USP22 (UniProt Q9UPT9)
T2 sequence (whole entry): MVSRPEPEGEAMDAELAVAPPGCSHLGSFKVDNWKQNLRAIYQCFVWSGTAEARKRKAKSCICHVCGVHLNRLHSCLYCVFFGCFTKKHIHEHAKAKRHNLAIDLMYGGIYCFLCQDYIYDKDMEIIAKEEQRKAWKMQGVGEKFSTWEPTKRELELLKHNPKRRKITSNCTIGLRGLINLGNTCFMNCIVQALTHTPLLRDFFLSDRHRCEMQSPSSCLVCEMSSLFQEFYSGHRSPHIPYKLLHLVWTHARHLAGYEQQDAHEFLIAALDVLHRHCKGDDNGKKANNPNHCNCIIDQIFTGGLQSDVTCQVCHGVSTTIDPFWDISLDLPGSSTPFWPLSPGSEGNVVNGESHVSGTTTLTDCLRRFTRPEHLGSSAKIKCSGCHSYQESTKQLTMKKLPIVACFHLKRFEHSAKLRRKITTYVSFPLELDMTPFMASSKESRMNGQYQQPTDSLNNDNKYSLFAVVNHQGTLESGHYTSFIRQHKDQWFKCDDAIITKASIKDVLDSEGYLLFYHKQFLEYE
Procedure, shortened: as §1

USP24 = USP24 (UniProt Q9UPU5)
Procedure, shortened: as §1

USP25 = target: T3, USP25 (UniProt Q9UHP3)
T3 sequence (whole entry): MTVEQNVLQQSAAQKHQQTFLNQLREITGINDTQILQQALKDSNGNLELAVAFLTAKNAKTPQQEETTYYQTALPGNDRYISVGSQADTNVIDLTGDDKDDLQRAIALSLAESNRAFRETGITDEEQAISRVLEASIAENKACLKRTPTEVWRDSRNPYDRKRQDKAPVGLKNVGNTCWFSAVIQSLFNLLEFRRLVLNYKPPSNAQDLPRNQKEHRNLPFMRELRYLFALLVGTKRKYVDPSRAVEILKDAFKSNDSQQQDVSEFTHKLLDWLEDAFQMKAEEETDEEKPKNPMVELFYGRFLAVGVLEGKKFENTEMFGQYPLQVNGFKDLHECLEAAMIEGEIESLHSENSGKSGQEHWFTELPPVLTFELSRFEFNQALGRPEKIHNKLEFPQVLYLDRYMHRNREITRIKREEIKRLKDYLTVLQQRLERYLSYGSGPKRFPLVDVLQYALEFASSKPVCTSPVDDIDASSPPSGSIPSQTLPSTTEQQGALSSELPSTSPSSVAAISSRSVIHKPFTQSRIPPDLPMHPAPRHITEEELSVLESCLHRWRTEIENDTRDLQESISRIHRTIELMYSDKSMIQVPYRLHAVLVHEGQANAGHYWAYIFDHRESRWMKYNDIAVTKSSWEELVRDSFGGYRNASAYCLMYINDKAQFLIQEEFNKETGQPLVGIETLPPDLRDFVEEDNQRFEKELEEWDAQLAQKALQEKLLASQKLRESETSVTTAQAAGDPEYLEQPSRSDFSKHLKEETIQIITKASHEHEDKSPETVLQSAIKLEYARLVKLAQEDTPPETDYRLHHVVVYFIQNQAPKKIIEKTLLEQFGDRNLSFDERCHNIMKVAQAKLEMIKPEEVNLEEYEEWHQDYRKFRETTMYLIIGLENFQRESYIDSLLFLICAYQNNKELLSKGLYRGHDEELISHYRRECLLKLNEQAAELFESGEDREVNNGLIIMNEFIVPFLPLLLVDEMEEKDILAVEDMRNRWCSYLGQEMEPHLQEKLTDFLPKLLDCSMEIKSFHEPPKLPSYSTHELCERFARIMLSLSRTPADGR
Procedure, shortened: as §1

USP28 = target: T4, USP28 (UniProt Q96RU2)
T4 sequence (whole entry): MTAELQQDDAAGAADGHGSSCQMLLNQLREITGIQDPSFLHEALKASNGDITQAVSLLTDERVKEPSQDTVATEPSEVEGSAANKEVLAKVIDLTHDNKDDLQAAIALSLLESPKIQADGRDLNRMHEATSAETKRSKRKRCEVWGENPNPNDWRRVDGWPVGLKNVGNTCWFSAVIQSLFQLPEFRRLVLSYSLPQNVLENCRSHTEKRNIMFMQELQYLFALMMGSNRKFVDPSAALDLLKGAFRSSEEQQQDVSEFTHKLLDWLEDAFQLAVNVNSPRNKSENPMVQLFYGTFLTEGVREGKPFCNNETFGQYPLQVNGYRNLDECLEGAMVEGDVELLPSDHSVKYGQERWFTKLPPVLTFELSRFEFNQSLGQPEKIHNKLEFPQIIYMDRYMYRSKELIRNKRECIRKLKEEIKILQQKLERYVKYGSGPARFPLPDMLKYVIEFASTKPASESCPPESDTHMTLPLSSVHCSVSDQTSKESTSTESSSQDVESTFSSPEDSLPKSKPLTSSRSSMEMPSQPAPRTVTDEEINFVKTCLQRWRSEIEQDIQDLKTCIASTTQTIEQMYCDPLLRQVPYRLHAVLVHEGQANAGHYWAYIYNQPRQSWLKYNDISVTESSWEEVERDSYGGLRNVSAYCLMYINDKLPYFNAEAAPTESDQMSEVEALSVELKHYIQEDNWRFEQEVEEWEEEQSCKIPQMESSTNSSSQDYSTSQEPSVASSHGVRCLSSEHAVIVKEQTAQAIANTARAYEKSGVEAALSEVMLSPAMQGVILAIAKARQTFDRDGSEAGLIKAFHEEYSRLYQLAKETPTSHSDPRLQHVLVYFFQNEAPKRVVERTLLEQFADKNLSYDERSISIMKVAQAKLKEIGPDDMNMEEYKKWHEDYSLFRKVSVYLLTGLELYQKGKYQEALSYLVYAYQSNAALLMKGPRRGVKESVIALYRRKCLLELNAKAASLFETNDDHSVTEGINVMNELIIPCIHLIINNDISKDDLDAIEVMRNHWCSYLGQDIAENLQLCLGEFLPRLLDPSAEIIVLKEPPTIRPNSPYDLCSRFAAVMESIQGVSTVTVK
Procedure, shortened: as §1

Measured: log2 ratio of Biotin-Ahx-Ub-VS probe labelling

Sequence of USP24 (Q9UPU5 whole entry): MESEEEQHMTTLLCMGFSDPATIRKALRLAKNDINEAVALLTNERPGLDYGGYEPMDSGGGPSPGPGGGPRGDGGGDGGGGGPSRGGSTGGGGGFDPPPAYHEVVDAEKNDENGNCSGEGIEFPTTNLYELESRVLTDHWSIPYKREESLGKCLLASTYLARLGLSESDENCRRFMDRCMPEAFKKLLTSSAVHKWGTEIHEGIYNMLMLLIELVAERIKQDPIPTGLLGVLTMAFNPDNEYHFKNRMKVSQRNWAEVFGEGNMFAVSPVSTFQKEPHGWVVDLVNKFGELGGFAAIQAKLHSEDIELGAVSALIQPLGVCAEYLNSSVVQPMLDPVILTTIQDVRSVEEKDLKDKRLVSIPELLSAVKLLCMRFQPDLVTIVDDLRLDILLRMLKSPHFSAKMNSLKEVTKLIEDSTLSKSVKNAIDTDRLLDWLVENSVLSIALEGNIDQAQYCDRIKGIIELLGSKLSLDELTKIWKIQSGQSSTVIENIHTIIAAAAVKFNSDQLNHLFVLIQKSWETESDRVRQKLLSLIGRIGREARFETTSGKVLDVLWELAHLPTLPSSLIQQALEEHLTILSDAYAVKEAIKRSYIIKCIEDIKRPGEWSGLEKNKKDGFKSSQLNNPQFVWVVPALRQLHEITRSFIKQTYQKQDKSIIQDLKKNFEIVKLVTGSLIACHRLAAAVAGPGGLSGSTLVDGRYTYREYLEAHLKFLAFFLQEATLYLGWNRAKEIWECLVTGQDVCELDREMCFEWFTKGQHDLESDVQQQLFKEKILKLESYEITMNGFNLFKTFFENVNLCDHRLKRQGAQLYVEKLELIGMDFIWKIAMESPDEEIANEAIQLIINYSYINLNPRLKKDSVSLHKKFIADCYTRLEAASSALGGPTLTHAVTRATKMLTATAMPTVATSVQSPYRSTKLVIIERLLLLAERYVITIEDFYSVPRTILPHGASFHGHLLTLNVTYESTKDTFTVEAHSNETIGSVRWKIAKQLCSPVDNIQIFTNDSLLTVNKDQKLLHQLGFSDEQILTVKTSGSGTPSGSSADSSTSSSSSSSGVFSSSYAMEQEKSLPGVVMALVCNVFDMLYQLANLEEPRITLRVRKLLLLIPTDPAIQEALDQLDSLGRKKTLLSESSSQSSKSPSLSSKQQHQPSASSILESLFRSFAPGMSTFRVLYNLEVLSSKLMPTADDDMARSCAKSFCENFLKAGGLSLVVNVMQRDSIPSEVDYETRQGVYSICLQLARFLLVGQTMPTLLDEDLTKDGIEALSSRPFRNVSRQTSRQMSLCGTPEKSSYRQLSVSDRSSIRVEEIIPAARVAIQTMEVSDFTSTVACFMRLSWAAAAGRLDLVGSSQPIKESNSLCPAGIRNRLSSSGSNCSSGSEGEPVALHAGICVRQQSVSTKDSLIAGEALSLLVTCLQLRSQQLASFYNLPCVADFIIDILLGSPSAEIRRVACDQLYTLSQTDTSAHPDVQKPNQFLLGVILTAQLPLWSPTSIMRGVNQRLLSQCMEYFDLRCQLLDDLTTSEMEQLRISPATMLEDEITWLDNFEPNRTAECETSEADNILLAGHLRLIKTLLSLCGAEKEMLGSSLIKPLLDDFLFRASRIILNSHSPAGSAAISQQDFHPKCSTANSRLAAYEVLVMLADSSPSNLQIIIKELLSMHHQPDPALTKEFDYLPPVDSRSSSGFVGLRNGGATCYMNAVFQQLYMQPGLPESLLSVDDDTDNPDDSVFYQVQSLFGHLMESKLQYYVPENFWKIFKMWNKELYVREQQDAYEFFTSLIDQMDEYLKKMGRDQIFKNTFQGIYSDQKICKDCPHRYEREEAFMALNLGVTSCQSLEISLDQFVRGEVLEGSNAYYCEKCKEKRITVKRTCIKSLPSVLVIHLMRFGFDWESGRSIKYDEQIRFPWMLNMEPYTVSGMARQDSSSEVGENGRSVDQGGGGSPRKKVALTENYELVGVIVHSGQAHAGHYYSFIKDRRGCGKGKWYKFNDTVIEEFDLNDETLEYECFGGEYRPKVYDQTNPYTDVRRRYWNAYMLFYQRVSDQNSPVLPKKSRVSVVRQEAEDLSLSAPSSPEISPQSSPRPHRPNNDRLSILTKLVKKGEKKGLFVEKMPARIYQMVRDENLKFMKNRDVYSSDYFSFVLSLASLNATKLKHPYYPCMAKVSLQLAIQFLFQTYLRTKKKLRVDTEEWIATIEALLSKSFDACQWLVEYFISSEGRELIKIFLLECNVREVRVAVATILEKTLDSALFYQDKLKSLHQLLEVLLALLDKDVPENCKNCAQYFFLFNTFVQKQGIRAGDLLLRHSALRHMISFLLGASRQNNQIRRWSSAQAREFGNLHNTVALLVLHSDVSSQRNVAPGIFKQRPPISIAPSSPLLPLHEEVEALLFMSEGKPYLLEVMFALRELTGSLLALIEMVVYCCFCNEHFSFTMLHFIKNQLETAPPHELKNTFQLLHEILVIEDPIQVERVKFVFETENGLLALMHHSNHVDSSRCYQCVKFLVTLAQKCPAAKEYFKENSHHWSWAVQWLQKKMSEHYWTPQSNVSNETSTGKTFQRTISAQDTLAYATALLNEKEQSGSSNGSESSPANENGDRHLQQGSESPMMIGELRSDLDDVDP

CCN(Cc1ccc(C#N)cc1F)C(=O)CCl
inactive: USP19 -0.28 | USP22 -0.094 | USP24 -0.741 | USP25 -0.659 | USP28 -0.624
